Our source for the outcome and AC50 values is PubChem BioAssay (EPA / NIEHS).

Activity calls are given as the source filed them. The calls were made as follows: active = hit-call score of the fitted dose curve at least 0.9, where 1 is the maximum; inactive = score below 0.9.

Read-out in the assay: Vascular cell adhesion molecule 1 (VCAM1), VCAM1 (gene 7412)
Nature of the assay: BSK_MyoF_VCAM1: BioMAP Diversity Plus: MyoF Assay for Vascular cell adhesion molecule 1 (VCAM1) Biomarker Activity (AID 2284231). The settings on record: primary human lung fibroblasts. As to the method:
BSK_MyoF is a cell-based, multiplexed-readout assay that uses lung fibroblasts, […], with measurements taken at 24 hours after chemical dosing in a microplate: 96-well plate.BSK_MyoF_VCAM1 is an assay component measured in the BSK_MyoF assay. It measures VCAM-1 antibody related to regulation of gene expression using ELISA technology.Data from the assay component BSK_MyoF_VCAM1 was analyzed at the endpoint, BSK_MyoF_VCAM1, in the positive analysis fitting direction relative to DMSO as the negative control and baseline of activity. Using a type of binding reporter, gain or loss-of-signal activity can be used to understand protein changes. To generalize the intended target to other relatable targets, this assay endpoint is annotated to the 'cell adhesion molecules' intended target family, where the subfamily is 'Immunoglobulin CAM'.
The levels of cell surface (or secreted, indicated by the prefix "s") biomarker endpoints were measured by ELISA. Overt cytotoxicity to cells in confluent adherent cultures (all systems other than the BT system) was assessed by measuring total protein levels using sulforhodamine B (SRB) staining in parallel cultures at the time of biomarker measurements, indicated as SRB endpoints. For proliferation assays for adherent cell types, individual cell types are cultured at sub-confluence and relative cell numbers quantified by SRB staining at time points optimized for each system (48 h: 3C and CASM3C systems; 72 h: BT and HDF3CGF systems; 96 h: SAg system). SRB was performed by staining cells with 0.1% SRB after fixation with 10% TCA and reading wells at 560 nm.Viability and proliferation of PBMC (T cells) was quantified by Alamar Blue reduction for the SAg and BT systems. For PBMC viability (referred to as PBMC Cytotoxicity within the assay endpoint names), cells were plated (75,000/well in a 96-well plate) and then chemical samples added for 1 h before addition of activators, SEB and TSST-1 (20 ng/mL final concentration each). Cells were incubated for 90 h. Then, Alamar Blue (20 uL/well) (Invitrogen, Cat DAL1100) was added for 6 h, and the plates were read with a fluorescence microplate reader at 546/580 nm (excitation/emission). For PBMC proliferation, cells were plated and activated as above but incubated for only 16 h prior to addition of Alamar Blue. Plates were read after 6 h.
For `CS(=O)(=O)c1ccc(C2=C(c3ccccc3)C(=O)OC2)cc1`, the outcome was inactive. What is called AC50 is the midpoint of the concentration-response curve, whichever way the signal moves. Turning to `COc1ccc(OC)c(N=Nc2c(O)ccc3ccccc23)c1`, the AC50 was 9.05 µM (active). Still for that read-out and setting: next, `CCCCN(CCCC)C(=O)N(CCCC)CCCC`: 10.5 µM (active). Turning to `C[C@@H]1CCN(C(=O)[C@H](CCCN=C(N)N)NS(=O)(=O)c2cccc3c2NC[C@H](C)C3)[C@@H](C(=O)O)C1`, the result was inactive. Consider `CC(=O)Nc1ccc(C(=O)CCl)cc1`, for which the AC50 is 23.9 µM (active). Take `CSCCC=O`: the result was inactive. With `COc1ccc(CCN2CCC(Nc3nc4ccccc4n3Cc3ccc(F)cc3)CC2)cc1`, the AC50 is 5 µM (active). Consider `c1ccc2cc(Nc3ccc(Nc4ccc5ccccc5c4)cc3)ccc2c1`, for which the outcome was inactive. Consider `CN(C)C(=O)Nc1ccc(Oc2ccc(Cl)cc2)cc1`, for which the result was inactive.

As to `Oc1c(Cl)cc(Cl)c(Cl)c1Cc1c(O)c(Cl)cc(Cl)c1Cl`, the AC50 was 0.555 µM (active).

For `CCC(C)c1cc([N+](=O)[O-])cc([N+](=O)[O-])c1OC(=O)OC(C)C` (stereo not drawn), the half-maximal activity concentration (AC50) is 8.46 µM (active). For `O=C1OC2(c3ccccc31)c1ccc(O)c(Br)c1Oc1c2ccc(O)c1Br`, the outcome was inactive. With `COc1cc(Cl)c(OC)cc1N`, the outcome was inactive. `c1ccc(Oc2ccccc2)cc1`: the outcome was inactive. With `C=C(C)C(=O)OCCOCCOCCOCCOC(=O)C(=C)C`, the outcome was inactive. Regarding `C=C(C)C(=O)OCC(CC)(COC(=O)C(=C)C)COC(=O)C(=C)C`, the AC50 is 11.2 µM (active). In the case of `IC(I)I`, the outcome was inactive.

As for `CCCCOC(=O)CCCCCCCC(=O)OCCCC`, the result was inactive. Consider `C=C(C)[C@H]1CC=C(C)C(=O)C1`, for which the outcome was inactive. Take `CC(=O)c1c(C)c([N+](=O)[O-])c(C(C)(C)C)c([N+](=O)[O-])c1C`: the outcome was inactive. For the compound `CC=Cc1ccc(OCC)c(O)c1`, the result was inactive.

With `CN(c1nccc(=O)[nH]1)C1CCN(c2nc3ccccc3n2Cc2ccc(F)cc2)CC1`, the AC50 is 3.1 µM (active).

With `O=C1c2ccccc2C(=O)c2c(O)ccc(O)c21`, the result was inactive. With `CC(C)(C)CC(C)(C)c1ccc(OCCOCC[N+](C)(C)Cc2ccccc2)cc1`, the AC50 is 8.24 µM (active). Still for that read-out and setting: the value for `CN(C)C(=S)SC(=S)N(C)C` was 35.5 µM (active). As to `CCCCCCCCCCCCCCCC(=O)OC/C=C(C)/C=C/C=C(C)/C=C/C1=C(C)CCCC1(C)C`, the outcome was inactive. Turning to `CC1(C)C2=CCCC(C)(C)[C@]23CC[C@H]1C3`, the concentration at half-maximal activity (AC50) was 31.9 µM (active). Consider `Cc1cc(CCC(=O)OCCOCCOCCOC(=O)CCc2cc(C)c(O)c(C(C)(C)C)c2)cc(C(C)(C)C)c1O`, for which the outcome was inactive. In the case of `c1ccc(CCc2ccccc2)cc1`, the AC50 was 31 µM (active).

For the compound `CC(C=O)Cc1ccc(C(C)(C)C)cc1` (stereo not drawn), the result was inactive. As to `CCCCCC(C=O)=Cc1ccccc1`, the AC50 is 34.2 µM (active). With `C=C(C)C(=O)OCCOCCOCCOC(=O)C(=C)C`, the result was inactive. Regarding `C1=CC2C3C=CC(C3)C2C1` (stereo not drawn), the result was inactive. On to `CCN(CC)C(=O)N(CC)CC`, for which the outcome was inactive.

In the case of `Clc1cc(Cl)c(-c2c(Cl)c(Cl)cc(Cl)c2Cl)cc1Cl`, the AC50 is 2.76 µM (active). As to `CC(=O)C1(C)CC2=C(CCCC2(C)C)CC1C` (stereo not drawn), the AC50 was 12.1 µM (active). On to `CC(C)(N=C=O)c1cccc(C(C)(C)N=C=O)c1`, for which the result was inactive. Regarding `O=C1OC[C@H](Cc2cccc(O)c2)[C@H]1Cc1cccc(O)c1`, the result was inactive.
